For some assays here: Measured potencies and affinities stand elsewhere.
Assays:
Set-up in all cases: scale not given: direction of the effect not stated beside the values
[1] = biological target: Protein translocase subunit SecA (Escherichia coli (strain K12)) (UniProt P10408); experiment: Assay to Identify E. coli SecA ATPase Inhibitors; assay type: functional; settings: 30 µM
[2] = biological target: T1, Ubiquitin-activating enzyme e1, putative (Leishmania donovani (strain BPK282A1)) (UniProt E9BSI1); experiment: Leishmania donovani Ubiquitin Activating Enzyme (LdE1); assay type: functional; settings: 30 µM
T1 sequence (whole entry): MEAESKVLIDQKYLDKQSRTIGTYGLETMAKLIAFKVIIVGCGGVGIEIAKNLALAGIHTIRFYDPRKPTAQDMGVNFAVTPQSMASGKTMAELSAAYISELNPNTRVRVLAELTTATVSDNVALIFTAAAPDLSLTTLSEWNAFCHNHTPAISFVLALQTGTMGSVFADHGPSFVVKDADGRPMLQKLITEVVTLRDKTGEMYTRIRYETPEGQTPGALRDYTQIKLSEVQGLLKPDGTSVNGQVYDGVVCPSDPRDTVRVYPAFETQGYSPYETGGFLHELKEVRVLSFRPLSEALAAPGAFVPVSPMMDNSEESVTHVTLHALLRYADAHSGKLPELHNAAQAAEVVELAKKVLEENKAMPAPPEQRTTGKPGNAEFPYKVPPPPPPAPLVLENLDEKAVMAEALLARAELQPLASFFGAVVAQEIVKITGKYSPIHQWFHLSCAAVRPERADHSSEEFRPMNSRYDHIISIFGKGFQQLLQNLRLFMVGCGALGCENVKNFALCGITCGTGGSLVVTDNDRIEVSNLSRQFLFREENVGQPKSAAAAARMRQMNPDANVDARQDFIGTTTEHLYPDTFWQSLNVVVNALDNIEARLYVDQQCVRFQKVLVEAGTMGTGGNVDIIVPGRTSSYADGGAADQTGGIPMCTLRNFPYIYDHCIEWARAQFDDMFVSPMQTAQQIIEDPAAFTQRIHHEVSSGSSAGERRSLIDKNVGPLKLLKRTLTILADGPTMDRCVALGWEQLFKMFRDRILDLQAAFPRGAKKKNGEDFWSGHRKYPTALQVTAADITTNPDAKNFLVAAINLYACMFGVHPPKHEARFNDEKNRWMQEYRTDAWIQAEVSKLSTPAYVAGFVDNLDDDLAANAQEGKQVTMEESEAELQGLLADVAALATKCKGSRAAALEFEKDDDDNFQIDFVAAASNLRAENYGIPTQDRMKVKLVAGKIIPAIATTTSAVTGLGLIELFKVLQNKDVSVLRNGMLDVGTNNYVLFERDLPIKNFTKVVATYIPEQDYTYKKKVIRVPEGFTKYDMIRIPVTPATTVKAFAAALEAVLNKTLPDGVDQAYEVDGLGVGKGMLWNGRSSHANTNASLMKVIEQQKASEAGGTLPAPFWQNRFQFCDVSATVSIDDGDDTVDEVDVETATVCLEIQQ

[3] = biological target: AMP-activated protein kinase, AMPK (Homo sapiens) (UniProt P54646+O43741+P54619+Q9UGJ0+Q9Y478+Q13131+Q9UGI9); experiment: AMP-dependent Kinase enzyme assay. An in vitro enzyme assay that detects ADP turnover that is directly proportional to AMPK activity. This uses naive AMPK that is activated during the assay with MK-8722; assay type: functional; settings: 30 µM
[4] = biological target: Sialic acid-binding Ig-like lectin 9 (Homo sapiens) (UniProt Q9Y336); experiment: Hs-Siglec9 ALPHAscreen SOP 20170721; settings: 10 µM
Chain of Sialic acid-binding Ig-like lectin 9 (Homo sapiens) (Q9Y336 whole entry): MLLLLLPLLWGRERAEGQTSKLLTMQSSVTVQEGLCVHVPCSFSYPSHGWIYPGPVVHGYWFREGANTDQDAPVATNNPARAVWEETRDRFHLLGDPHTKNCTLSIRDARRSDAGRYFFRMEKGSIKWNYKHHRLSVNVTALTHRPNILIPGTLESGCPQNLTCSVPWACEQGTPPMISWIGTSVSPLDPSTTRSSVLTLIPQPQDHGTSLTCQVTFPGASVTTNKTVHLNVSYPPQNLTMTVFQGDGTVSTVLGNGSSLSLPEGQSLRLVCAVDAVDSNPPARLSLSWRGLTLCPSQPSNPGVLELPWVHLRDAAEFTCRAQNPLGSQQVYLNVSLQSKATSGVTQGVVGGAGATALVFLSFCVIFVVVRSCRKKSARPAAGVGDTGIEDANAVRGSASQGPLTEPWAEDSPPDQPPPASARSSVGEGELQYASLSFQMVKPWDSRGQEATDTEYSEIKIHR

Trypanosoma cruzi = experiment: Trypanosoma cruzi phosphomannomutase and mannose-1-phosphate guanylyltransferase assay; assay type: functional; settings: 10 µM
[5] = biological target: T2, Arginase-2, mitochondrial (Homo sapiens) (UniProt P78540); experiment: in vitro enzyme assay to detect the production of urea directly proportional to the activity of Arginase II; assay type: functional; settings: 33.3 µM; also: in the data most compounds retested in dose-response had high values
T2 sequence (whole entry): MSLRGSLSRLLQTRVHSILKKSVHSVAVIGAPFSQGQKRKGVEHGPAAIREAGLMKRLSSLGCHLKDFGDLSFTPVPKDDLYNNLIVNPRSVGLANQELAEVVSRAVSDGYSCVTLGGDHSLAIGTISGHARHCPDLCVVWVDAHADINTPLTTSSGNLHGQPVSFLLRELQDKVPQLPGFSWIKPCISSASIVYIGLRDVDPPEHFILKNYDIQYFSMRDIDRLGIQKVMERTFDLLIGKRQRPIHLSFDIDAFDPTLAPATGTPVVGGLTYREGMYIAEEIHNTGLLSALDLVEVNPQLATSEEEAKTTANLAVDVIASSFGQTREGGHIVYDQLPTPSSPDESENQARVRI

[6] = biological target: T3, Proteasome subunit beta (Trypanosoma cruzi) (UniProt O96673); experiment: Trypanosoma cruzi proteasome chymotrypsin-like activity (TcProtChymo) assay.; also: in the data most compounds retested in dose-response had high values; assay type: functional; settings: 9.37 µM
T3 sequence (whole entry): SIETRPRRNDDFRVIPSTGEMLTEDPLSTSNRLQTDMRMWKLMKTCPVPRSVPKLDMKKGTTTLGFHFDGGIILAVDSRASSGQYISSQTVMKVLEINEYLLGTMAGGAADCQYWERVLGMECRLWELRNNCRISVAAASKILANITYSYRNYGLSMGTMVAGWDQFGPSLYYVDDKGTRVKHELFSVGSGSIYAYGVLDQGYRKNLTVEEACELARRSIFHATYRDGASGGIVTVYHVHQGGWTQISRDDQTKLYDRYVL

Homo sapiens = species on record: Homo sapiens; experiment: To identify inhibition of the IFN signalling (Jak-Stat) pathway via expression of an eGFP reporter gene under the control of an IFN-stimulated response element (ISRE) containing MxA promoter.; assay type: functional; settings: 30 µM
[7] = biological target: T4, Tyrosyl-tRNA synthetase, putative (Trypanosoma cruzi (strain CL Brener)) (UniProt Q4DSP6); experiment: Trypanosoma cruzi tyrosyl tRNA synthetase (TcYRS) _High Tyrosine SOP; assay type: functional; settings: 30 µM; also: in the data most compounds retested in dose-response had high values
T4 sequence (whole entry): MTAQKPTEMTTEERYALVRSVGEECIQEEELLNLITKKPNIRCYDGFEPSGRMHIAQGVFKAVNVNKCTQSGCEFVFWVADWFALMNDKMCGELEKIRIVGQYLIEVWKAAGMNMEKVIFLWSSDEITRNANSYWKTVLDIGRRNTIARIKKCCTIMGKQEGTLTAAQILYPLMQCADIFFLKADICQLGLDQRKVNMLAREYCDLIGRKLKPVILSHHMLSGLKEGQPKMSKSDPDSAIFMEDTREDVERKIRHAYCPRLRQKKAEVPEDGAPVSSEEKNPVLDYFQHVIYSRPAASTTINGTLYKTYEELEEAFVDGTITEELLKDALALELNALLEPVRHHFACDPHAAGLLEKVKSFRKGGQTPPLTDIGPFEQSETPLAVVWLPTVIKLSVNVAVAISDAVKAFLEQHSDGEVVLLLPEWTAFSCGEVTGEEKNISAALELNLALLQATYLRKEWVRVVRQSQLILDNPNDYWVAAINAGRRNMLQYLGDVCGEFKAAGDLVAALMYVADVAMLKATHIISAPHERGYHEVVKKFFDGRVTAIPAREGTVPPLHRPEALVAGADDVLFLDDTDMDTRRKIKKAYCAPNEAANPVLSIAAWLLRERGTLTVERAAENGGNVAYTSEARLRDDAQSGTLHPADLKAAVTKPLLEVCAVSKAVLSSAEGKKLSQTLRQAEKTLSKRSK

[8] = biological target: T4, Tyrosyl-tRNA synthetase, putative (Trypanosoma cruzi (strain CL Brener)); experiment: Trypanosoma cruzi tyrosyl tRNA synthetase (TcYRS) SOP; assay type: functional; settings: 30 µM
[9] = biological target: Chromo domain-containing protein 1 (Saccharomyces cerevisiae (strain ATCC 204508 / S288c) (Baker's yeast)) (UniProt P32657); experiment: ScCHD-1 Enzyme Inhibition Assay; assay type: functional; settings: 30 µM; also: in the data most compounds retested in dose-response had high values
Chain of Chromo domain-containing protein 1 (Saccharomyces cerevisiae (strain ATCC 204508 / S288c) (Baker's yeast)) (P32657 whole entry, the tested form may be a part): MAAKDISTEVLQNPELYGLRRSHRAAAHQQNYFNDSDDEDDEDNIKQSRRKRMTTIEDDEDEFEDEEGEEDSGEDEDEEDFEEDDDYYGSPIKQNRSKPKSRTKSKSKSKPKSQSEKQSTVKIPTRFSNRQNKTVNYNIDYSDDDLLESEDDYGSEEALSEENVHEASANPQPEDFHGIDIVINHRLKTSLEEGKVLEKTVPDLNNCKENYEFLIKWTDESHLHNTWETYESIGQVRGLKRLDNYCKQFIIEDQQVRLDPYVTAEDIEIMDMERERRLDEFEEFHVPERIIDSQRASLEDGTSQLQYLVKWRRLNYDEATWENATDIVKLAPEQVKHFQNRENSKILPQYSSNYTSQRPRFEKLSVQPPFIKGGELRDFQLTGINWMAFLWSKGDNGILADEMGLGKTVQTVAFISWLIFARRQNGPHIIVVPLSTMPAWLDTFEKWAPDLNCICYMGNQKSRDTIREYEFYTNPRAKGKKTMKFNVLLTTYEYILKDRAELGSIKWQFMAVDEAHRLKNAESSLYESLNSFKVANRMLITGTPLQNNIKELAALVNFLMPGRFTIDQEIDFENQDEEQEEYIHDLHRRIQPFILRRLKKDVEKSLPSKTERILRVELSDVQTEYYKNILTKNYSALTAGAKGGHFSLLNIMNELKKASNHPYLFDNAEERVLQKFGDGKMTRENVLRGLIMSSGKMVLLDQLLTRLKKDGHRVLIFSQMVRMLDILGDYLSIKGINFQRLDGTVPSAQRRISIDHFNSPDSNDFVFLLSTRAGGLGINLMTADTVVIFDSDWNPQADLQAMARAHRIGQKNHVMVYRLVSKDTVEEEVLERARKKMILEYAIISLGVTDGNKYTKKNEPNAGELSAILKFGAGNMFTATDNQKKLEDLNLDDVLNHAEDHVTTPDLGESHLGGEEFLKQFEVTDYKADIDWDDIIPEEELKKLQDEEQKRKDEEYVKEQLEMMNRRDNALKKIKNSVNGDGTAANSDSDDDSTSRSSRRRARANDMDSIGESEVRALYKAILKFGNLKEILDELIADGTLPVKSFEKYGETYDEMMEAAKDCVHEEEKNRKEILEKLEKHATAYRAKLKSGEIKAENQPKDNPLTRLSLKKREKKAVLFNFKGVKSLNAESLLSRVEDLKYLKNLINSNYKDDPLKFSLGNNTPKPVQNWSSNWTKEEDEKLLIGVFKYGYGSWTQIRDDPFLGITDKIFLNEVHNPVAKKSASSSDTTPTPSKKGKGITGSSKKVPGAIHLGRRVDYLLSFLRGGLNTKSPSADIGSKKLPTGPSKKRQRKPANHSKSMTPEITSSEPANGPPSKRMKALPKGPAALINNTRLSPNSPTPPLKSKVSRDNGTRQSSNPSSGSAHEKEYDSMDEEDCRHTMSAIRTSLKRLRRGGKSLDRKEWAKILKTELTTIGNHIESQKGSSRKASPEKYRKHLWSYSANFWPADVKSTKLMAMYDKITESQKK

Chain of Protein translocase subunit SecA (Escherichia coli (strain K12)) (P10408 whole entry): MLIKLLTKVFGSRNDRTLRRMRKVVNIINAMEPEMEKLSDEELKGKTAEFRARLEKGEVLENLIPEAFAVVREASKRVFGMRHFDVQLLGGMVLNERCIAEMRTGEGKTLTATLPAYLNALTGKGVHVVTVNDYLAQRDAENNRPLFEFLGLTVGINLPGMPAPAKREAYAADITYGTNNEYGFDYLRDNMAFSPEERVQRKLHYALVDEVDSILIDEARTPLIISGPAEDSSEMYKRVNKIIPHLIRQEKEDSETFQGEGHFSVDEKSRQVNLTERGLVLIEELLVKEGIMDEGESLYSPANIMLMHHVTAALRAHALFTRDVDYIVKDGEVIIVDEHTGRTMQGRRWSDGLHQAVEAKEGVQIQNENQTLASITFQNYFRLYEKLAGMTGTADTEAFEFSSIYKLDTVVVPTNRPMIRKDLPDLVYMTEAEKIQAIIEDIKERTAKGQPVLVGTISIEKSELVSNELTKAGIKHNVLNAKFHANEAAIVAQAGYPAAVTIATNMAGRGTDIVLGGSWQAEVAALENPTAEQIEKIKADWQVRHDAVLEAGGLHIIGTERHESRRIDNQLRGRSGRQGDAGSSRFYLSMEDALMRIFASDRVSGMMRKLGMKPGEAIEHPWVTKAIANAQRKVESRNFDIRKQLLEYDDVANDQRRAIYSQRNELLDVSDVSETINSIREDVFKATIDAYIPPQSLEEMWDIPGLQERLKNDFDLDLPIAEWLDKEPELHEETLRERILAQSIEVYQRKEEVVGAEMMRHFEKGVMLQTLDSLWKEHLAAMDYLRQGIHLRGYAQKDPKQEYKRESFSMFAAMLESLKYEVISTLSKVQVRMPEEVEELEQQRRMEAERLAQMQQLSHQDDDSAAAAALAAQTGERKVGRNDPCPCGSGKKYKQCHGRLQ

SMILES | Percent Effect [1] | Percent Effect [2] | Percent Effect [3] | Percent Effect [4] | Percent Effect (Trypanosoma cruzi) | Percent Effect [5] | Percent Effect [6] | Percent Effect (Homo sapiens) | Percent Effect [7] | Percent Effect [8] | Percent Effect [9]
CCn1cc(CN(C)S(=O)(=O)c2ccc(NC(C)=O)cc2)cn1 | 2.78% | 14.7% | 5.54% | -0.366% | -2.95% | -15% | 7.39% | 18% | 1.06% | 7.69% | -7.39%
O=c1nc(SCc2ccncc2)c2c(n1CCO)CCCC2 | -0.843% | 16.4% | -2.68% | 11.4% | 3.92% | 19.6% | 21.8% | 19.8% | 3.23% | 7.5% | -7.55%
CC(C)c1noc(CN(Cc2ccccc2F)C2CC2)n1 | -1.22% | 15.6% | -0.613% | 8.23% | 3.64% | -75.9% | 22.5% | 10.9% | 7.53% | 18.5% | -1.83%
COCC1CN(Cc2ccc(C)o2)Cc2ncn(CC3CC3)c21 (stereo unspecified) | 0.368% | 5.2% | -2.46% | 5.95% | 6.79% | -6.9% | 3.99% | -10.6% | 1.07% | 1.24% | -7.38%
CSCCC(=O)N1CCCC1c1ccsc1 (stereo unspecified) | 0.213% | 9.72% | 0.426% | -10.9% | -4.76% | -1.32% | 18.8% | 30.2% | 4.21% | 0% | 103%
OC[C@H]1CC[C@]2(CC1)CN(Cc1ccccn1)Cc1ccccc1O2 | -1.22% | 1.35% | 15.4% | 4.6% | -3.56% | 1.16% | 1.25% | 5.31% | 5.38% | 3.9% | -8.96%
CN(Cc1ccsc1)C(=O)CN1CCCC1Cn1cccn1 (stereo unspecified) | -3.48% | -18.2% | 2.08% | -4.38% | 5% | -1.05% | 3.8% | -6.97% | 11.4% | 7.06% | 4.97%
CN(C)c1ncccc1CNC(=O)N1CCCC1CN1CCCCC1 (stereo unspecified) | -3.1% | 23.4% | -3.23% | 0.716% | -2.25% | -0.356% | 9.63% | 3.33% | 7.77% | 14.6% | -9.2%
CC(C)Oc1ncccc1CNC(=O)N1CCC1c1ccccc1 (stereo unspecified) | -7.94% | 13.2% | -8.45% | 2.16% | 11.3% | -0.766% | 9.69% | 23.3% | 7.35% | 17.1% | -12%
Cc1nc(C2CCCN(C(=O)c3ccc(Cn4cccn4)o3)C2)no1 (stereo unspecified) | 0.739% | -5.2% | 2.21% | 1.09% | -2.43% | 5.34% | -4.9% | 10.9% | 3.88% | 0% | 0.66%
Cc1ccc(C(=O)NCCCNS(C)(=O)=O)cc1-n1cccc1 | -3.12% | 13.2% | 12.3% | -1.07% | 3.99% | 9.47% | 15.2% | 9.99% | 6.38% | 10.4% | -5.78%
COc1ccc(CS(=O)(=O)CC(=O)NCC2CC2)cc1F | -1.25% | 10.5% | 6.04% | -2.71% | 1.66% | 5.92% | 15.6% | 8.09% | 6.38% | 18.2% | -4.08%
Cc1cnn(CC2CN(CCc3ccncc3)CCO2)c1 (stereo unspecified) | -4.16% | 5.48% | 0.214% | -1.34% | -0.783% | 3.18% | 4.08% | -14.5% | 3.23% | 5% | -0.563%
Cc1cc(C)nc(N2CCN(C(=O)c3cc(Cl)c[nH]3)CC2)n1 | -3.35% | 8.22% | -2.54% | 4.32% | 0.595% | -3.99% | 17.2% | -6.92% | 10.4% | 16.1% | -1.43%
COc1ccc(CN2C[C@@H](OCc3csc(C)n3)[C@H]3COC[C@H]32)cc1 | -4.6% | 2.74% | -10.5% | 0.865% | -2.78% | -0.399% | 2.65% | -6.15% | 2.08% | 8.64% | -3.52%
O=C(c1cnoc1)N1CCC[C@]2(C[C@H](Oc3ncccc3F)CO2)C1 | -4.36% | -30.1% | -3.76% | 25% | 9.72% | -5.59% | 11.7% | 9.74% | 4.17% | 8.64% | -3.75%

— ChEMBL document CHEMBL3988442, “University of Dundee, Small-Polar-MMV Screening Library” (2021)
